Where two headings read alike, the source gives them in different places.

The subject of test [1] is AAK1. Set-up: species or system human, MV4-11 + K-562 + COLO205 + SK-N-BE2 + OVCAR-8. As to conditions: read-out: apparent Kd, n = 1.
Test [2] has as its system BMP2K. Set-up: species or system human, MV4-11 + K-562 + COLO205 + SK-N-BE2 + OVCAR-8. As to conditions: read-out: apparent Kd, n = 1.
For test [3], the system named is CSNK2A1;CSNK2A3. On the set-up: species or system human, MV4-11 + K-562 + COLO205 + SK-N-BE2 + OVCAR-8. As to conditions: read-out: apparent Kd, n = 1.
The subject of test [4] is CSNK2A2. Set-up: species or system human, MV4-11 + K-562 + COLO205 + SK-N-BE2 + OVCAR-8. As to conditions: read-out: apparent Kd, n = 1.
The subject of test [5] is FLT3. On the set-up: species or system human, MV4-11 + K-562 + COLO205 + SK-N-BE2 + OVCAR-8. As to conditions: read-out: apparent Kd; compound concentrations: 100 nM and 1000 nM (sheet 'Samples'), CATDS: 9.7213478094733505E-2; n = 1.
Test [6] deals with FLT4. Set-up: species or system human, MV4-11 + K-562 + COLO205 + SK-N-BE2 + OVCAR-8. As to conditions: read-out: apparent Kd, n = 1.
Test [7] deals with GAK. Set-up: species or system human, MV4-11 + K-562 + COLO205 + SK-N-BE2 + OVCAR-8. As to conditions: read-out: apparent Kd, n = 1.
Test [8] concerns GSK3A. Set-up: species or system human, MV4-11 + K-562 + COLO205 + SK-N-BE2 + OVCAR-8. As to conditions: read-out: apparent Kd, n = 1.
Test [9] concerns GSK3B. Set-up: species or system human, MV4-11 + K-562 + COLO205 + SK-N-BE2 + OVCAR-8. As to conditions: read-out: apparent Kd, n = 1.
Test [10] deals with PAK4. Set-up: species or system human, MV4-11 + K-562 + COLO205 + SK-N-BE2 + OVCAR-8. As to conditions: read-out: apparent Kd, n = 1.
In test [11] the test system is PKN3. On the set-up: species or system human, MV4-11 + K-562 + COLO205 + SK-N-BE2 + OVCAR-8. As to conditions: read-out: apparent Kd, n = 1.
Test [12] concerns the target Q6ZSR9 (human, UniProt Q6ZSR9). On the set-up: species or system MV4-11 + K-562 + COLO205 + SK-N-BE2 + OVCAR-8. As to conditions: read-out: apparent Kd, n = 1.
Test [13] deals with SIK2. On the set-up: species or system human, MV4-11 + K-562 + COLO205 + SK-N-BE2 + OVCAR-8. As to conditions: read-out: apparent Kd, n = 1.
Test [14] deals with RET. Set-up: species or system human, MV4-11 + K-562 + COLO205 + SK-N-BE2 + OVCAR-8. As to conditions: read-out: apparent Kd, n = 1.
Test [15] relates to CLK1. Set-up: species or system human, MV4-11 + K-562 + COLO205 + SK-N-BE2 + OVCAR-8. As to conditions: read-out: apparent Kd; compound concentrations:100 nM and 1000 nM (sheet 'Samples'); n = 1.
Test [16] relates to CLK4. On the set-up: species or system human, MV4-11 + K-562 + COLO205 + SK-N-BE2 + OVCAR-8. As to conditions: read-out: apparent Kd; compound concentrations:100 nM and 1000 nM (sheet 'Samples'); n = 1.
The test system of test [17] is NUAK1. Set-up: species or system human, MV4-11 + K-562 + COLO205 + SK-N-BE2 + OVCAR-8. As to conditions: read-out: apparent Kd; compound concentrations:100 nM and 1000 nM (sheet 'Samples'); n = 1.
The test system of test [18] is PKN1. Set-up: species or system human, MV4-11 + K-562 + COLO205 + SK-N-BE2 + OVCAR-8. As to conditions: read-out: apparent Kd; compound concentrations:100 nM and 1000 nM (sheet 'Samples'); n = 1.
Setting [19] is: compound concentrations:100 nM and 1000 nM (sheet 'Samples').

Chain of Q6ZSR9 (Q6ZSR9 whole entry, looked up): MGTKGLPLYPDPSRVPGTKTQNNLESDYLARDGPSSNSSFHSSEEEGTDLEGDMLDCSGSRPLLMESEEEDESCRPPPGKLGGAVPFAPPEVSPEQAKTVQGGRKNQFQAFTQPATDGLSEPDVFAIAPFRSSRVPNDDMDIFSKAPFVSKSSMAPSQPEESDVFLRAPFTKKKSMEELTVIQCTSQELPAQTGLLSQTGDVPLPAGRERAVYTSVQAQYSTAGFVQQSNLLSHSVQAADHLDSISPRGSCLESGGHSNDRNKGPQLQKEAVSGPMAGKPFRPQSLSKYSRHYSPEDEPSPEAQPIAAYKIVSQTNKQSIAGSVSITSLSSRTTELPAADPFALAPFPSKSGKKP

Consider `CN(c1ccc(NC(=O)N2CCN(CCCN3CCOCC3)CC2)cc1)c1ccnc(Nc2ccc(CS(C)(=O)=O)cc2)n1.Cl` [GW830899A], for which the potency estimated from few doses in [1] (compound concentrations: 100 nM and 1000 nM (sheet 'Samples'), CATDS: 3.8742372830354199E-2) is 411 nM; in [2] (compound concentrations: 100 nM and 1000 nM (sheet 'Samples'), CATDS: 2.31268992433276E-2), 1070 nM; in [3] (compound concentrations: 100 nM and 1000 nM (sheet 'Samples'), CATDS: 1.98938138742078E-2) it was 1550 nM; in [4] (compound concentrations: 100 nM and 1000 nM (sheet 'Samples'), CATDS: 2.19439033786193E-2), 1210 nM; in test [5] it was 119 nM; in test [6] (compound concentrations: 100 nM and 1000 nM (sheet 'Samples'), CATDS: 1.9888583471378E-2), 1550 nM. In addition, the potency estimated from few doses in test [7] (compound concentrations: 100 nM and 1000 nM (sheet 'Samples'), CATDS: 3.3242042513279398E-2) is 528 nM; in [8] (compound concentrations: 100 nM and 1000 nM (sheet 'Samples'), CATDS: 3.3329188882870099E-2), 525 nM; in test [9] (compound concentrations: 100 nM and 1000 nM (sheet 'Samples'), CATDS: 2.6554458888549098E-2) it was 796 nM; in [10] (compound concentrations: 100 nM and 1000 nM (sheet 'Samples'), CATDS: 2.0205846564267299E-2) it was 1490 nM; in test [11] (compound concentrations: 100 nM and 1000 nM (sheet 'Samples'), CATDS: 1.8045605554117099E-2), 2080 nM; in test [12] (compound concentrations: 100 nM and 1000 nM (sheet 'Samples'), CATDS: 2.6002877269984698E-2), 831 nM. In test [13] (compound concentrations: 100 nM and 1000 nM (sheet 'Samples'), CATDS: 2.0988983059189802E-2), the potency estimated from few doses is 1350 nM.
With `Cc1ccc(Nc2ccnc(Nc3ccc4c(c3)CS(=O)(=O)C4)n2)cc1O.Cl` [GW579362A], the potency estimated from few doses in test [1] (compound concentrations: 100 nM and 1000 nM (sheet 'Samples'), CATDS: 3.1485270896706399E-2) was 1060 nM; in test [2] (compound concentrations: 100 nM and 1000 nM (sheet 'Samples'), CATDS: 2.75119720973705E-2) it was 1640 nM; in test [3] (compound concentrations: 100 nM and 1000 nM (sheet 'Samples'), CATDS: 3.1042037667094801E-2) it was 1100 nM; in test [4] (compound concentrations: 100 nM and 1000 nM (sheet 'Samples'), CATDS: 3.7509924473465302E-2), 666 nM; in test [6] (compound concentrations: 100 nM and 1000 nM (sheet 'Samples'), CATDS: 3.6167271282575603E-2), 729 nM; in test [14] (compound concentrations: 100 nM and 1000 nM (sheet 'Samples'), CATDS: 5.0599670871917801E-2), 349 nM.
Consider `CC(C)N1CCC(n2cnc(-c3ccc(F)cc3)c2-c2ccnc(N)n2)CC1` [SB-223132], for which the potency estimated from few doses in test [1] (setting [19]) is 730 nM; in test [2] (setting [19]), 531 nM; in test [15], 572 nM; in test [16], 686 nM; in test [3] (setting [19]), 1070 nM; in test [4] (setting [19]), 1400 nM. For the same compound, the potency estimated from few doses was 968 nM in test [6] (setting [19]); 333 nM in [7] (setting [19]); 359 nM in [8] (setting [19]); 441 nM in [9] (setting [19]); 1160 nM in test [17]; 726 nM in test [10] (setting [19]). For the same compound, the potency estimated from few doses in [18] is 1440 nM; in [11] (setting [19]), 1010 nM; in test [12] (setting [19]) it was 581 nM; in [14] (setting [19]), 579 nM; in test [13] (setting [19]), 700 nM.
